According to PubChem BioAssay (NCI):
About 83,000 compounds went through this panel and 20% of them were active in at least one assay; those are over-represented in the sample as a whole.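 Treatment: one concentration, 48 hours, 96-well format. Scoring: percent growth, with anything below 10 considered active.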 Activity calls are given as the source filed them.

test system: HL-60(TB) leukemia; experiment: NCI-60 one-dose screen, 48 h (100 = growth as untreated, 0 = no growth, -100 = all killed); conditions: 10 µM unless noted

SMILES | growth
CC(=O)Oc1csc(N(C(C)=O)c2cccc(C(F)(F)F)c2)n1 | 107% (inactive)
O=C(CCCNC(=O)c1nc(-c2ccccc2)n(-c2ccccc2)n1)NO | 87.9% (inactive)
COc1cc(C(=O)/C=C/c2c(Cl)nc3sccn23)cc(OC)c1OC | 52.2% (inactive)
C=CCn1c(SCC(=O)Nc2ccc(C(=O)/C=C/c3ccc(OC)cc3)cc2)nnc1-c1ccc(OC)c(OC)c1 | 58.5% (inactive)
Brc1ccc(Nc2nc3ccccc3nc2Nc2ccc(Br)cc2)cc1 | -12.3% (active)
COc1ccc(Nc2ncc(Br)c(NCCCNC(=O)c3cccs3)n2)cc1 | 17.7% (inactive)
COc1c(C(NC(=O)c2ccccc2)c2sccc2C)cc(Cl)c2cccnc12 (stereo not given) | 96.1% (inactive)
c1coc(CNc2ccnc(Nc3ccc(OCCN4CCCCC4)cc3)n2)c1 | 74.6% (inactive)
CS(=O)(=O)Nc1cc(-c2ccc3ncnc(Nc4ccc5c(cnn5Cc5ccccc5F)c4)c3c2)cnc1Cl | 22.7% (inactive)
COc1cc(NC(=O)c2sc3nc4c(cc3c2N)C(O)CCC4)cc(OC)c1 (stereo not given) | 73.2% (inactive)
COC(=O)CCC/C=C\C[C@H]1C=CC(=O)/C1=C/C[C@@H](O)C/C=C\CC(F)(F)F | 1.03% (active)
CCOC(=O)c1ccc(Nc2ncnc3c2cnn3-c2cccc(F)c2)cc1 | 109% (inactive)
COc1cccc(-c2nn(-c3ccccc3)cc2-c2ccnc(NCCCO)c2)c1 | -7.94% (active)
N#Cc1c(-c2ccc(Br)cc2)nc2c(N=Nc3ccc(S(N)(=O)=O)cc3)c(N)nn2c1N | 38.1% (inactive)
OC(CNc1ccnc2cc(Cl)ccc12)CNc1ccnc2cc(Cl)ccc12 | -5.79% (active)
CCOC(=O)c1sc(NC(=O)COc2cccc(/C=C3\Cc4ccc(Cl)cc4C3=O)c2)nc1C | 120% (inactive)
Cc1ccc2[nH]c(=O)c3c(c2c1)OC(N)=C(C#N)C31c2cc(Br)ccc2-c2ccc(Br)cc21 | 85.7% (inactive)
Cc1ccc2c(c1)C(=O)c1c-2c(OCCCN(C)C)nc2ccccc12 | 35% (inactive)
COCCOCCCl | 110% (inactive)
Cc1ccc(C(c2c(O)c3cc(Br)ccc3[nH]c2=O)c2c(O)c3cc(Br)ccc3[nH]c2=O)cc1 | 92.2% (inactive)

SMILES | growth
c1ccc(C2=Nc3ccccc3SC2)cc1 | 107% (inactive)
CS(=O)(=O)c1ccc(C(=O)N2N=C(c3ccccc3)CC2c2ccc3c(c2)OCO3)cc1 (stereo not given) | 37% (inactive)
CCc1ccc(-c2nnc(COc3ccc(-c4nc5ccc(C)cc5[nH]4)cc3OC)o2)cc1 | 6.14% (active)
CCC(CC)NCC(C)(C)O | 97.7% (inactive)
O=C(Nc1ccc(Cl)cc1F)c1cc(I)ccc1O | 19.9% (inactive)
O=Cc1ccc(F)cc1 | 103% (inactive)
Cc1c(Cl)cccc1C(=O)Nc1nc2c(s1)CN(C(=O)c1ccc(C(F)(F)F)cc1)CC2 | -21.8% (active)
Cc1ccnc(NC(c2ccccc2)c2ccc3cccnc3c2O)c1 (stereo not given) | -2.23% (active)
CCCCCCC1(/C=N/NC(N)=O)NC(=O)NC1=O (stereo not given) | 96.7% (inactive)
CN(C)CCOc1cccc(-c2nc3sccn3c2-c2ccnc(S(C)(=O)=O)n2)c1 | 104% (inactive)
O=[N+]([O-])c1ccc(Cl)c(-c2cc(CCCCO)on2)c1 | 90.7% (inactive)
Cc1cc(O)cc(-c2c(-c3ccnc(-c4cccnc4)c3)cnn2C)c1 | 46% (inactive)
Nc1nc(N)c2cc(CNc3ccc(Cl)c(Cl)c3)ccc2n1 | 1.98% (active)
O=S(Nc1ccccc1)c1ccc(Cl)cc1 (stereo not given) | 90.8% (inactive)
c1cnc2[nH]cc(-c3csc(-c4cn(CCCN5CCCCC5)c5ccccc45)n3)c2c1 | -2.66% (active)
O=C1CSc2ccccc2N1 | 121% (inactive)
O=C(Cc1ccc(/C=C/C(=O)c2nccs2)cc1)Nc1ccccc1 | 75% (inactive)
N#CN1CC[C@H](C(=O)Nc2ncc(-c3ccncc3)s2)C1 | -28.5% (active)
COc1cc(-c2[nH]ncc2Nc2ccc(Cl)cc2)cc(OC)c1OC | 42.3% (inactive)
O=C1N=C(c2c(-c3[nH]c(=O)c4ccc(Br)cc4c3O)c(O)c3ccccc3c2O)C(=O)c2cc(Br)ccc21 | 45.6% (inactive)
